Laboratory results published in PubChem BioAssay (EPA / NIEHS).
Results filed as inconclusive are left out. The source made the active and inactive calls. How the source made its calls, unless noted: active means hit-call score of the fitted dose curve at least 0.9, where 1 is the maximum; inactive means score below 0.9.

Columns and labels:
[1] = tested on: SRY-box transcription factor 2 (SOX2) Protein Expression, Deisenroth Lab, SOX2 (gene 6657); assay: CCTE_Deisenroth_DEVTOX-GLR_Pluri_SOX2: CCTE's DevTox GLR-Pluri Assay Evaluation of SRY-box transcription factor 2 (SOX2) Protein Expression, Deisenroth Lab (AID 2284428)
Outline: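 Percent SOX2+ RUES2-GLR cells, determined by fluorescence microscopy after 48 h and two 24-h-interval chemical exposures spanning 1 nM–200 uM, served as the endpoint. Values are expressed relative to 0.2% DMSO; total cell counts assessed viability.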

[2] = tested on: Brachyury (BRA) Protein Expression, Deisenroth Lab, TBXT (gene 6862); assay: CCTE_Deisenroth_DEVTOX-GLR_Pluri_BRA: CCTE's DevTox GLR-Pluri Assay Evaluation of Brachyury (BRA) Protein Expression, Deisenroth Lab (AID 2284429; active means hit-call score of the fitted dose curve at least 0.9, where 1 is the maximum)
Outline: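 An inducible fluorescent BRA reporter in RUES2-GLR cells tracks mesoderm differentiation. Compounds (10 concentrations, 1 nM - 200 uM) are dosed twice within a 48-h differentiation. The endpoint subtracts the 0.2% DMSO control from percent BRA+ cells.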

[3] = CCTE_Deisenroth_DEVTOX-GLR_Pluri_CellCount: Viability Assessment in CCTE's DevTox GLR-Pluri Assay Evaluation of Total Cell Counts, Deisenroth Lab (AID 2284430)
Outline: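 RUES2-GLR human pluripotent cells, seeded 24 h, then differentiated 48 h with two chemical exposures 24 h apart; 10-point series 1 nM - 200 uM. Fixed, nuclear-stained, imaged (5 fields/well); nuclei count as % change vs 0.2% DMSO.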

Measured: AC50

CS(=O)(=O)OCCCCOS(C)(=O)=O
active: [1] 2.44 µM | [2] 50.7 µM | [3] 20.1 µM
